In PubChem BioAssay AID588590 (National Center for Advancing Translational Sciences (NCATS), 2011):
Out of some 390,000 compounds screened, about 4,000 (1%) were called active. A call without a number means that no potency is given here. Inconclusive results (about 7%) are left out. Calls follow the shape of the dose curve; as a rule, active = well fitted inhibition curve with a large enough effect; inconclusive = small, poorly fitted or top-dose-only effect, or another doubt; inactive = no such curve, though single readings can be large or run the other way. Only a selection was taken, and actives are over-represented in it overall.
Potency is read from the fitted curve at half-maximal effect.

Each compound was assayed against DNA polymerase iota (Homo sapiens) (UniProt Q9UNA4) (assay: qHTS for Inhibitors of Polymerase Iota). Conditions: Pol iota fluorescent replication assay, 10 min; series mostly up to 115 µM.
Chain of DNA polymerase iota (Homo sapiens) (Q9UNA4 whole entry, looked up): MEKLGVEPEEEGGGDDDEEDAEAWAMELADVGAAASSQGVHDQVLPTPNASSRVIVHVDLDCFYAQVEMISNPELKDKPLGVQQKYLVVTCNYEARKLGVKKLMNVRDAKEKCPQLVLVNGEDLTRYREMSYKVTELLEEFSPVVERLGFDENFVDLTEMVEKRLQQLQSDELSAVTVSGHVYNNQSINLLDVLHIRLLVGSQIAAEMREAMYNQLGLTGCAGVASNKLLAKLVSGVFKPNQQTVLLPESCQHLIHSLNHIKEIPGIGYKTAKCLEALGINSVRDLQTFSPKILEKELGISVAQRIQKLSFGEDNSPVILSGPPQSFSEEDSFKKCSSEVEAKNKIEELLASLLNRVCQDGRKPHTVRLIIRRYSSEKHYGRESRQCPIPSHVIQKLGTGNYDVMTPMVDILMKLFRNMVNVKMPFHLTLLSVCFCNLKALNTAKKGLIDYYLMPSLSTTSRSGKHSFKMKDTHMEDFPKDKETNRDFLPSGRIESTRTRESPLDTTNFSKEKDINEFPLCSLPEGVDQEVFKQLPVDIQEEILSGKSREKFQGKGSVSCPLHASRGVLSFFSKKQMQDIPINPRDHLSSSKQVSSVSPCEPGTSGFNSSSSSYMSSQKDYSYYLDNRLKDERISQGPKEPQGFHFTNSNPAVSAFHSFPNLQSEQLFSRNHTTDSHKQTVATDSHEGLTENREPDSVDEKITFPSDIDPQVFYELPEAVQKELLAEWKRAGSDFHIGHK
Method in brief: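 Pol iota at 10 nM preincubated 15 min with compounds at room temperature; reaction started with fluorescent substrate, 50 nM final. Fluorescence read kinetically at 0 and 10 min; buffer-only wells as negative control.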
For `OC[C@H]1O[C@@H](n2cnc3c(N[C@H]4CC5CCC4C5)ncnc32)[C@H](O)[C@@H]1O` (some centres undefined), the Potency was “inactive”. For `O=C(COC(=O)c1cc(=O)[nH]c2ccccc12)Nc1nc(-c2cccc(Br)c2)cs1`, the Potency was “inactive”. For `CC(NC(=O)CCc1cn(Cc2ccccc2Cl)c2ccccc12)c1ccccc1` (centres undefined), the Potency was “inactive”. For `CN(c1ccc(O)cc1)c1nc(-c2cccnc2)cs1`, the Potency was “inactive”. With `O=C(Nc1ccc(S(=O)(=O)Nc2nccs2)cc1)c1cc(-c2ccncc2)nc2ccccc12` the Potency was 11.2 µM (active). With `CCOc1ccccc1CNC(=O)Nc1cn(CC(C)C)c(=O)c2ccccc12` the Potency was 39.8 µM (active). In the case of `Cc1ccc(-c2nn3c(=O)cc(CN4CCN(S(=O)(=O)c5ccc(Cl)cc5)CC4)nc3s2)cc1`, the Potency is reported as “inactive”. In the case of `O=C(Nc1cc(Cl)cc(Cl)c1)c1ccc2c(c1)N(Cc1cccc(Cl)c1)C(=O)c1ccccc1S2=O` (centres undefined), the Potency is reported as “inactive”. With `CCOc1cccc2c1N[C@@H](c1ccc(C(=O)O)cc1)[C@H]1CC=C[C@@H]21` the Potency was 5.62 µM (active). `O=C(COc1ccc(-n2cnnn2)cc1)Nc1ccccc1Cl` was tested, and the Potency was 79.4 µM (active). `COc1ccccc1-c1ccnc2[nH]n(-c3ccccc3)c(=O)c12` was tested, and the Potency was “inactive”. `Cc1ccc(C)c(NC(=S)NNC(=S)Nc2ccc(C(C)C)cc2)c1` was tested, and the Potency was “inactive”. `C=C(C)C(=O)Nc1cccc(C2=NOC3(C2)C[C@H](C(N)=O)N(C(=O)C(c2ccccc2)c2ccccc2)C3)c1` (some centres undefined) was tested, and the Potency was 31.6 µM (active). With `O=C1CCCN1C(=O)COc1ccc([N+](=O)[O-])cc1` the Potency was “inactive”. In the case of `COc1cc2c(cc1OC)C(C(=O)Nc1cc(C)c(OC)c(C)c1)CC(=O)N2` (centres undefined), the Potency is reported as “inactive”. `COc1cc(O)c2c(=O)c3c(O)c(O)ccc3oc2c1OC` was tested, and the Potency was “inactive”. In the case of `COc1ccc(S(=O)(=O)Nc2cccc3cccnc23)c(N)c1`, the Potency is reported as “inactive”. In the case of `O=C(COc1ccccc1F)OCc1cc(=O)n2nc(C3CCCCC3)sc2n1`, the Potency is reported as “inactive”. With `CN(Cc1ccccc1)c1ccc(-c2nc(-c3ccccc3)no2)cc1[N+](=O)[O-]` the Potency was “inactive”. For `CN(C(=O)CSc1nnc(NC(=O)Nc2ccccc2)s1)c1ccccc1`, the Potency was “inactive”. For `O=C(NCCc1ccco1)c1ccc(OCc2cn3ccccc3n2)cc1`, the Potency was 44.7 µM (active). `Fc1ccc(CSc2nc(NCc3ccccc3)c3ccccc3n2)cc1` was tested, and the Potency was “inactive”. `O=C(O)c1ccc(/C=C2\SC(=S)N(NC(=O)c3ccc(Br)cc3)C2=O)cc1` was tested, and the Potency was 22.4 µM (active). In the case of `Cc1ccc(N2NC(=O)/C(=C/C=C/c3ccco3)C2=O)cc1C`, the Potency is reported as 20 µM (active). `O=C(N/N=C/C=C/c1ccco1)c1cccs1` was tested, and the Potency was 22.4 µM (active). With `COc1cc(OC)c(/C=C/c2ccnc3ccccc23)c(OC)c1` the Potency was “inactive”. `Cn1c(=O)cc(OCC(=O)N2CCN(c3ccccc3)CC2)c2ccccc21` was tested, and the Potency was “inactive”. In the case of `COc1ccc(CN(C)C(=O)c2cc(-c3ccc(C)cc3C)nc3ccccc23)c(OC)c1OC`, the Potency is reported as “inactive”. In the case of `Cc1ccc(CCNC(=O)c2ccc(CNS(=O)(=O)c3ccc(C)cc3)cc2)cc1`, the Potency is reported as “inactive”. For `COc1ccc(-c2nc(SCC(=O)N3CCOCC3)n[nH]2)cc1`, the Potency was “inactive”. In the case of `O=C(COC(=O)c1ccccc1O)NCc1ccco1`, the Potency is reported as 35.5 µM (active). With `Cn1c(=O)sc2cc(NS(=O)(=O)c3ccc(C(C)(C)C)cc3)ccc21` the Potency was “inactive”. `Cc1oc2c(c1C(=O)N1CCOCC1)C(=O)c1ccccc1C2=O` was tested, and the Potency was “inactive”. For `CCCSc1ncccc1C(=O)O`, the Potency was “inactive”. `CCOc1ccc(NC(=O)COc2ccc(C(=O)N3CCC(C(N)=O)CC3)cc2OC)cc1` was tested, and the Potency was “inactive”. `OCCN1CCOCCOCCN(CCO)CCN(CCO)CC1` was tested, and the Potency was “inactive”. `CS(=O)(=O)c1ccc(C(=O)OCC(=O)NNC(=O)COc2ccc(Cl)cc2)cc1` was tested, and the Potency was 79.4 µM (active). With `COc1ccc(NC(=O)c2ccco2)cc1NC(=O)c1ccc(C#N)cc1F` the Potency was “inactive”. For `COc1ccc(OC)c2sc(N3CCN(C(=O)C4COc5ccccc5O4)CC3)nc12` (centres undefined), the Potency was “inactive”. In the case of `Cc1ccc(-c2nnc(Nc3ccc(OCC(N)=O)cc3)c3ccccc23)cc1S(=O)(=O)NCC1CCCO1` (centres undefined), the Potency is reported as “inactive”. In the case of `CCCCCn1c(CCNC(=O)c2ccc(F)cc2)nc2ccccc21`, the Potency is reported as “inactive”. With `COc1ccc(CNC(=O)c2ccc(NC(=O)N3CC4CCCN4c4ccccc43)cc2)cc1` (centres undefined) the Potency was “inactive”. With `O=C(Nc1ccc([N+](=O)[O-])cc1)c1cnn2c1NC(=C1CC1)C=C2C(F)F` the Potency was “inactive”. In the case of `O=C(COC(=O)c1cc(S(=O)(=O)N2CCOCC2)ccc1Cl)NCCc1ccccc1`, the Potency is reported as “inactive”. `O=C1CCC[C@@H]2C[C@@]3(C[C@@H]4CCN1[C@H]24)Nc1ccccc1NC3=NCc1ccccc1` was tested, and the Potency was “inactive”. For `Cc1cccc(C(C)C)c1NC(=O)C(NS(=O)(=O)c1cccc2nsnc12)c1ccccc1` (centres undefined), the Potency was “inactive”. `O=C(NCC(=O)N1CCN(c2ccccc2O)CC1)c1ccc2ccccc2c1` was tested, and the Potency was 89.1 µM (active). In the case of `COc1ccccc1-c1noc(CSc2nnc(-c3ccccc3)n2-c2ccc(C)c(C)c2)n1`, the Potency is reported as “inactive”. For `COc1cc(-c2noc(-c3ccc(N4CCCC4)c([N+](=O)[O-])c3)n2)cc(OC)c1OC`, the Potency was “inactive”. In the case of `CC(C)Oc1ccc(CNC(=O)C2CCN(c3nc4ccccc4n(C)c3=O)CC2)cc1`, the Potency is reported as “inactive”. For `CC(=O)c1ccc(S(=O)(=O)Nc2ccc(-c3ccc4nncn4n3)cc2)cc1`, the Potency was 50.1 µM (active). For `CC(=O)N(C1=C(Cl)C(=O)c2ccccc2C1=O)c1ccc(C(=O)O)cc1`, the Potency was 3.16 µM (active). In the case of `O=S(=O)(Nc1cccc2cccnc12)c1cccc2cccnc12`, the Potency is reported as “inactive”. In the case of `Cc1ccc(S(=O)(=O)CCC(=O)OCC(=O)N(C)C2CCS(=O)(=O)C2)cc1` (centres undefined), the Potency is reported as “inactive”. For `Cc1cc[n+](C2CCCCC2)cc1`, the Potency was “inactive”. `O=C(Nc1ccccc1Cl)N1CCC(CN2CCCC2)CC1` was tested, and the Potency was “inactive”. For `O=C(O)C1CCN(c2ccc([N+](=O)[O-])cc2[N+](=O)[O-])CC1`, the Potency was 20 µM (active). With `CC(CCCc1ccccc1)NC(=O)c1nn(-c2ccc(Cl)cc2)nc1CO` (centres undefined) the Potency was “inactive”. With `COc1ccc(N2CCN(C3CC(=O)N(c4ccc5c(c4)OCCO5)C3=O)CC2)cc1` (centres undefined) the Potency was “inactive”. With `COc1ccc(CCNC(=O)COC(=O)c2cnc(Cl)c(Cl)c2)cc1` the Potency was “inactive”. With `COc1ccc(C2(Nc3cccc(F)c3)C(=O)c3ccccc3C2=O)cc1` the Potency was “inactive”. In the case of `COc1cc2nc(N3CCCN(C)CC3)nc(NC3CC3)c2cc1OC`, the Potency is reported as “inactive”. For `CC(C)(C(=O)NO)c1ccccc1`, the Potency was “inactive”. For `O=C(COc1ccccc1)Nc1ccc(N2CCN(C(=O)c3cccs3)CC2)cc1`, the Potency was “inactive”. In the case of `COC(=O)c1ccccc1NC(=O)c1ccc2c(=O)n3c(nc2c1)CCCCC3`, the Potency is reported as “inactive”. For `COc1ccccc1C(=O)Nc1c(C(=O)Nc2ccc(C)cc2)oc2ccccc12`, the Potency was “inactive”. With `CCc1nn(CC(=O)N2CCN(CC)CC2)c(=O)c2cccn12` the Potency was “inactive”. `CCC(CC)c1nn2cc(-c3ccccc3)nc2s1` was tested, and the Potency was “inactive”. In the case of `CC1(C)CC(=O)c2cc(C(=O)NCc3ccccc3)c(=O)[nH]c2C1`, the Potency is reported as “inactive”. For `Cc1ccc(NC(=O)Cn2cnc3nc4c(cc3c2=O)CCCC4)cc1Cl`, the Potency was “inactive”. For `O=[N+]([O-])c1ccc(N(CCO)Cc2ccccc2)c([N+](=O)[O-])c1`, the Potency was “inactive”. For `COc1ccc(CCC(=O)OCC(=O)Nc2ccc(C)c(S(=O)(=O)N(C)C)c2)cc1`, the Potency was 89.1 µM (active). For `COc1ccc(NC(=O)c2ccco2)cc1NC(=O)COc1ccc(C)c(C)c1`, the Potency was 70.8 µM (active). In the case of `CCC(=O)N1CCc2cc(S(=O)(=O)NC(CC(C)C)C(=O)NCCc3cccc(C)c3)ccc21` (centres undefined), the Potency is reported as “inactive”. With `Cn1c(=O)c2c(nc(SCC(=O)Nc3ccc(F)cc3)n2Cc2ccccc2)n(C)c1=O` the Potency was “inactive”. With `CN(c1ccccc1)S(=O)(=O)c1ccc(Cl)c(C(=O)OCC(=O)N2CCOCC2)c1` the Potency was “inactive”. For `CN(Cc1ccccc1)S(=O)(=O)c1nnc(NC(=O)c2ccccc2F)s1`, the Potency was “inactive”. `Cc1ccc(CSc2nc3ccsc3c(=O)n2CCC(C)C)cc1` was tested, and the Potency was “inactive”. With `CCOC(=O)N1CCC(c2cc(=O)n(-c3ccccc3)[nH]2)CC1` the Potency was 1.41 µM (active). With `Cc1cccc(N(C(=O)Cc2cccs2)C(C(=O)NCc2ccco2)c2ccncc2)c1` (centres undefined) the Potency was “inactive”. With `CCOC(=O)c1ccc(NC(=O)CCS(=O)(=O)c2ccc(C)cc2)cc1` the Potency was “inactive”. In the case of `N#Cc1ccsc1NC(=O)CN1CCCCC1`, the Potency is reported as “inactive”. For `OCCNc1ncnc2oc(-c3ccco3)c(-c3ccco3)c12`, the Potency was 12.6 µM (active). For `COc1ccc(Cl)cc1NC(=O)CCC(=O)c1ccc(C)cc1`, the Potency was “inactive”. With `COc1cccc(C(=O)NC2=NC(c3ccc(N(C)C)cc3)CC(=O)N2)c1` (centres undefined) the Potency was “inactive”. `Cc1ccccc1CN1CCC(CNC(=O)c2c(C)oc3ncnc(N4CCCCC4)c23)CC1` was tested, and the Potency was “inactive”. `COc1ccc(C2CC(O)(c3ccccc3)Oc3cc(C)cc(C)c32)cc1` (centres undefined) was tested, and the Potency was “inactive”. For `Cc1noc(C)c1S(=O)(=O)Nc1ccc(C(=O)O)cc1`, the Potency was “inactive”. With `CSc1ccccc1-c1nnc(NC(=O)c2ccc3c(c2)OCCO3)o1` the Potency was “inactive”. `Cn1c(CC(=O)NNC(=O)c2ccccc2F)nc2ccccc21` was tested, and the Potency was 70.8 µM (active). In the case of `COc1ccc(C)cc1NC(=O)CCc1c(C)nn(-c2ccc(N3CCOCC3)nn2)c1C`, the Potency is reported as “inactive”. In the case of `ClC/C=C/C[n+]1ccccc1Cl`, the Potency is reported as “inactive”. With `C/C=C/NNC(=O)Cc1ccc(OC)cc1` the Potency was “inactive”. `COc1ccc(CCNC(=O)c2ccc3c(c2)nc(C)n3-c2ccc(Br)cc2)cc1OC` was tested, and the Potency was “inactive”. With `Cn1c(=O)nc2n(-c3ccc(Br)cc3)c3cccc(Cl)c3cc-2c1=O` the Potency was “inactive”. `COc1ccc(-c2oc3ncnc(NCCCO)c3c2-c2ccc(OC)cc2)cc1` was tested, and the Potency was “inactive”. In the case of `O=C(CCNC(=O)c1ccccc1Cl)NN=Cc1ccco1`, the Potency is reported as “inactive”. For `Cc1ccc(N2CC(c3nnc(Cc4ccccc4Cl)o3)CC2=O)cc1` (centres undefined), the Potency was “inactive”. In the case of `O=C(COC(=O)c1ccccc1C(=O)N1CCN(c2ccccc2)CC1)NCc1ccccc1`, the Potency is reported as “inactive”.
